CDC25B CDK2 inh = human CDC25B-CDK2/CyclinA binding inhibition. P30305+P24941. HTRF CDC25B-CDK2/CyclinA binding, anti-His/anti-Flag; hits give high values. z-score (no concentration beside the values). hit rate 0.72% among 94,000. AID 1259370; in the data active means z-score above about 3.2
HIV TAR-Tat = HIV-1 TAR-Tat binding disruption | hit rate 0.6% among 100,000 | HIV-1 TAR RNA, Tat peptide displacement FRET; hits give high values | AID 1259389 | z-score (test concentration not listed); active means z-score of 3 or more in at least 2 runs
Large screens that a line does not name were inactive. Shown are actives, neighbours in structure and some others; about 0.86% of the full set was active somewhere.

O=C(COC(=O)c1ccc2nc3c4ccccc4c4ccccc4c3nc2c1)c1ccccc1	none (no result: HIV TAR-Tat)
NCC(O)c1ccc(O)c(O)c1 (stereo unspecified)	CDC25B CDK2 inh 5.4 (no result: HIV TAR-Tat)
CSc1nc2nc(C)c(Cc3ccc(Br)cc3)c(=O)n2[nH]1	none
Cc1cc(-c2ccc(S(=O)(=O)Nc3ccccc3)s2)n[nH]1	none (no result: CDC25B CDK2 inh)
CC(=O)N1CCOc2ccc(S(=O)(=O)N3CCC(C(=O)NC4CCC(C)CC4)CC3)cc21 (stereo unspecified)	none (no result: CDC25B CDK2 inh)
Cc1ccc2c(c1)C1C=CCC1C(C(=O)O)N2 (stereo unspecified)	none
c1ccc(-n2ncc3c2CCc2c-3[nH]c3ccccc23)cc1	none (no result: HIV TAR-Tat)
O=C(c1ccco1)N(c1cc2sc(=O)oc2c2ccccc12)S(=O)(=O)c1ccccc1	CDC25B CDK2 inh 19
CSc1ccc(C2CC(=O)N3CN(c4ccc(F)cc4)CSC3=C2C#N)cc1 (stereo unspecified)	CDC25B CDK2 inh 5.2
Cc1nc(Nc2ncc3c(n2)CC(c2ccco2)CC3=O)nc2ccccc12 (stereo unspecified)	none
CCCCN1C(=O)CN(C2CCCCCC2)C(=O)C1c1ccccc1F (stereo unspecified)	none (no result: HIV TAR-Tat)
O=C1N=c2ccc([N+](=O)[O-])cc2=C1c1sc(NS(=O)(=O)Cc2ccccc2)nc1O	none (no result: HIV TAR-Tat)
COc1ccccc1NS(=O)(=O)c1cc2c(cc1Cl)NC(=O)CO2	none (no result: CDC25B CDK2 inh)
COCCNC(=S)Nc1ccc2nc3c4ccccc4c4ccccc4c3nc2c1	CDC25B CDK2 inh 11 (no result: HIV TAR-Tat)
CC(C)CCN(Cc1ccco1)S(=O)(=O)c1ccc(-c2ccc(=O)[nH]n2)s1	none (no result: CDC25B CDK2 inh)
COc1ccc(Cl)c(Cn2cnc3c2c(=O)n(C)c(=O)n3C)c1	none (no result: HIV TAR-Tat)
Cc1oc2ccc(NS(=O)(=O)c3ccc(Cl)cc3)cc2c1C(=O)O	HIV TAR-Tat 23
CCCCCCCCCCCCCCCC(=O)OC[C@H](O)[C@H]1OC(=O)C(O)=C1O	HIV TAR-Tat 17 (no result: CDC25B CDK2 inh)
O=C(CSc1ccsc1[N+](=O)[O-])Nc1ccc(Br)cc1F	HIV TAR-Tat 13
CC(C)CNc1cc(N2CCOCC2)c2noc3c2c1C(=O)c1ccccc1-3	CDC25B CDK2 inh 9.15
COc1cc(C2OC(c3cc(C4CC4)nc4ccccc34)=NN2C(C)=O)ccc1OC(C)=O (stereo unspecified)	none (no result: CDC25B CDK2 inh)
O=C1O[C@@H]2C[C@H]3C[C@@H]2[C@@H]1[C@H]3C(=O)N(C1CCCCC1)C1CCCCC1	none
CC(C)=CCC/C(C)=C/CC/C(C)=C/CO	none (no result: CDC25B CDK2 inh)
COC(=O)c1ccc(C(=O)OC)c(NC(=O)NC2(C(F)(F)F)Oc3ccc(Cl)cc3O2)c1 (stereo unspecified)	none (no result: HIV TAR-Tat)
O=C(O)c1cccc(-c2nc3ccccc3[nH]2)c1	none (no result: HIV TAR-Tat)
O=c1cc(CSC2CCCCC2)nc2sc3c(n12)CCCC3	none (no result: CDC25B CDK2 inh)
CCOC(=O)c1sc(=S)n(-c2ccc(F)c(F)c2)c1N	HIV TAR-Tat 17 (no result: CDC25B CDK2 inh)
O=C(COc1ccccc1)Nc1nn2c(-c3ccco3)nnc2s1	HIV TAR-Tat 32
Cc1ccc(C)c(N2CCN(c3c(-c4ccc(C)c(C)c4)c(=O)c3=O)CC2)c1	HIV TAR-Tat 13 (no result: CDC25B CDK2 inh)
NC(=O)CCCCC1CCSS1 (stereo unspecified)	none (no result: HIV TAR-Tat)
CC1=C(c2ccc(C)c(C)c2)S(=O)(=O)N(Cc2ccc(C(=O)NCC3CCCO3)cc2)C1=O (stereo unspecified)	none (no result: CDC25B CDK2 inh)
CC1CN(C(=O)CCCC(=O)N2CC(C)OC(C)C2)CC(C)O1 (stereo unspecified)	none (no result: HIV TAR-Tat)
N.N.O=C(O)C1(C(=O)O)CCC1.[Pt+2]	CDC25B CDK2 inh active (no result: HIV TAR-Tat)
COc1ccccc1Cn1cc2c(-c3ccc(F)cc3)nnc-2c2cc3c(cc21)OCO3	none
Cc1c2c(=O)n(-c3ccccc3)[nH]c2cc(=O)n1Cc1ccco1	HIV TAR-Tat 9.6
N#C/C(=C\c1ccc(-c2ccccc2)cc1)C(N)=O	none (no result: HIV TAR-Tat)
CCOC(=O)c1sc(=S)n(-c2ccc(Cl)cc2)c1N	none (no result: CDC25B CDK2 inh)
O=C(CCc1nc2sc3c(c2c(=O)[nH]1)CCCCC3)NC1CCCC1	HIV TAR-Tat 18.4 (no result: CDC25B CDK2 inh)
CC(C)(C)c1cc(C(C)(C)C)n(-c2ccc(N3CC(C(=O)O)CC3=O)cc2)n1 (stereo unspecified)	none (no result: HIV TAR-Tat)
Cc1nc2cccnc2n1C1CCN(C(=O)Nc2ccc(F)cc2)CC1	none (no result: CDC25B CDK2 inh)
CCOCCCNc1cc(N2CCOCC2)c2noc3c2c1C(=O)c1ccccc1-3	HIV TAR-Tat 6.83
O=C(NCc1csc(-c2ccccc2)n1)[C@H]1CSCN1C(=O)Cc1cccs1	none (no result: CDC25B CDK2 inh)
Cc1cc(C)c(Cn2cccc2CNC(=O)NCCC(C)C)c(C)c1	none (no result: CDC25B CDK2 inh)
C=CCNC(=O)Nc1ccc2nc3c4ccccc4c4ccccc4c3nc2c1	CDC25B CDK2 inh 21 (no result: HIV TAR-Tat)
COc1ccc(N2CSC3=C(C#N)C(c4c(OC)ccc5ccccc45)CC(=O)N3C2)cc1 (stereo unspecified)	CDC25B CDK2 inh 6.4
CCOC(=O)C1CCCN1c1ncc(Cl)cc1[N+](=O)[O-] (stereo unspecified)	CDC25B CDK2 inh 14
O=C(Nc1nn2c(-c3ccco3)nnc2s1)c1ccc(F)cc1	none
CCC(C)S(=O)(=O)c1oc(-c2ccc(C)cc2)nc1S(=O)(=O)c1ccccc1 (stereo unspecified)	none (no result: CDC25B CDK2 inh)
O=S(=O)(NCc1ccc(-c2csnn2)cc1)c1cc(C(F)(F)F)cc(C(F)(F)F)c1	none (no result: HIV TAR-Tat)
O=C1Cc2cc(S(=O)(=O)NCc3ccc4c(c3)OCO4)cc3c2N1CCC3	none (no result: CDC25B CDK2 inh)
O=C(Nc1c(C(=O)N2CCN(c3ccccc3)CC2)oc2ccccc12)C1CC1	none (no result: CDC25B CDK2 inh)
Cc1cc(=O)n2c([nH]c3ccccc32)c1C#N	none
CCC(C)OC(=O)c1c(NC(=O)c2nc3ncccn3n2)sc2c1CCCC2 (stereo unspecified)	none
COCCn1c(C)cc(C(=O)C(=O)Nc2nnc(-c3cccs3)s2)c1C	none
CCOc1cccc(-c2nc3c(c(=O)[nH]2)Cc2cccc(OCC)c2O3)c1O	HIV TAR-Tat 7.2
O=C(NC1CCc2ccccc21)C1CCN(c2cnccn2)CC1 (stereo unspecified)	none
C=CCSc1nnc(NC(=O)c2cc(=O)c3cc(CC)ccc3o2)s1	HIV TAR-Tat 9.8
Cc1ccc(C2CC(=O)N3CN(c4ccc(CCO)cc4)CSC3=C2C#N)cc1 (stereo unspecified)	CDC25B CDK2 inh 7.1
COCCNS(=O)(=O)c1ccc2c(c1)NC(=O)C(C)CS2 (stereo unspecified)	none (no result: CDC25B CDK2 inh)
CC1=C(C)[N+](=O)C2(O)CCCCC2(C)N1[O-] (stereo unspecified)	none (no result: HIV TAR-Tat)
CC1(C)CC(=O)C2=C(C1)NC1=C(C(=O)c3ccccc31)C2c1cccs1 (stereo unspecified)	none
CC(=O)N1CCOc2ccc(S(=O)(=O)N3CCC(C(=O)NC4CCCC4)CC3)cc21	HIV TAR-Tat 17 (no result: CDC25B CDK2 inh)
CC1(C(=O)NC2CCCCC2)Cn2c(ccc2-c2ccco2)C(=O)N1Cc1ccco1 (stereo unspecified)	none (no result: CDC25B CDK2 inh)
CCOC(=O)c1ccc2c(c1)[C@@H]1C=CC[C@@H]1[C@H](c1ccc(C(=O)O)cc1)N2	HIV TAR-Tat 8
Oc1ccccc1Nc1nc(NCc2ccco2)c2ccccc2n1	none
COc1cc(OC)c2nc(C)c3c(c2c1)CN(C(=O)Nc1cccc(C(F)(F)F)c1)C3	CDC25B CDK2 inh 15 (no result: HIV TAR-Tat)
COC(=S)Nc1cccc(C(F)(F)F)c1	none (no result: HIV TAR-Tat)
C/C(=N\c1nnc(Sc2nc3cc(Cl)ccc3s2)s1)N(C)C	none (no result: HIV TAR-Tat)
O=C(NCC(=O)N1CCC(N2CCCCC2)CC1)C1CCCCC1	none (no result: HIV TAR-Tat)
CC1CN(S(=O)(=O)c2ccc(F)cc2)C(C)CN1S(=O)(=O)c1ccc(F)cc1 (stereo unspecified)	none (no result: HIV TAR-Tat)
